Data: PubChem BioAssay (NCI)
Compounds without any hit were thinned out: in the full panel of roughly 79,000, 15% have a hit. Activity calls are given as the source filed them. Cut-off read from the data, not from the text of the source: active = growth inhibition above about 70%; inactive = the rest.

Legend:
[1] = NCI Yeast Anticancer Drug Screen. Data for the rad52 strain (AID 147);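 note: 0% = growth of vehicle-treated control cultures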; settings: S. cerevisiae rad52 mutant growth inhibition, active compounds read high
Procedure, shortened: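 Read-out: growth inhibition versus vehicle-treated controls. Cells were a DNA repair-deficient yeast strain treated with compounds.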

[2] = NCI Yeast Anticancer Drug Screen. Data for the wt1 strain (AID 149);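 note: 0% = growth of vehicle-treated wt1 cultures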; settings: S. cerevisiae wt1 strain (SPY 50644) growth inhibition, active compounds read high
Procedure, shortened: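 wt1 strain grown with compound or vehicle; inhibition taken from the growth difference.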

[3] = NCI Yeast Anticancer Drug Screen. Data for the rad50EPP+ strain (AID 151);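 note: 0% = growth of vehicle-treated control cultures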; settings: S. cerevisiae rad50 mutant strain, active compounds read high
Procedure, shortened: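 Growth inhibition read against vehicle controls in rad50EPP+ yeast, a strain altered in DNA damage repair, after compound exposure.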

[4] = NCI Yeast Anticancer Drug Screen. Data for the mgt1 strain (AID 153); settings: S. cerevisiae mgt1 mutant growth inhibition, active compounds read high
Procedure, shortened: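 mgt1 yeast grown with test compound; read-out is growth inhibition versus vehicle-treated cultures.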

[5] = NCI Yeast Anticancer Drug Screen. Data for the rad50 strain (AID 155);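 note: 0% = growth of vehicle-only cultures of the same strain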; settings: S. cerevisiae rad50 strain growth inhibition, active compounds read high
Procedure, shortened: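 DNA repair mutant yeast, compound exposure, growth read-out; inhibition is taken relative to vehicle.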

[6] = NCI Yeast Anticancer Drug Screen. Data for the mec2-1 strain (AID 157); settings: S. cerevisiae mec2-1 strain, active compounds read high
Procedure, shortened: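 Yeast mec2-1 mutant treated with compound. Readout: growth inhibition vs vehicle controls.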

[7] = NCI Yeast Anticancer Drug Screen. Data for the rad14 strain (AID 159);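 note: 0% = growth of vehicle-treated control cultures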; settings: S. cerevisiae rad14 strain growth inhibition, active compounds read high
Procedure, shortened: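 DNA repair-defective yeast, compound-exposed; % growth inhibition derived by comparison with vehicle-treated controls.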

[8] = NCI Yeast Anticancer Drug Screen. Data for the sgs1 mgt1 strain (AID 161);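 note: 0% = growth of cultures given vehicle only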; settings: S. cerevisiae sgs1 mgt1 strain, active compounds read high
Procedure, shortened: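 Inhibition of yeast growth, normalised to vehicle-treated controls, is reported for a strain bearing genetic alterations in DNA damage repair.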

[9] = NCI Yeast Anticancer Drug Screen. Data for the CLN2oe strain (AID 163);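 note: 0% = growth of vehicle-only control cultures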; settings: S. cerevisiae CLN2oe strain, active compounds read high
Procedure, shortened: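 Read-out: yeast growth inhibition, expressed relative to vehicle-only controls. The strain bears an engineered cell-cycle alteration.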

[10] = NCI Yeast Anticancer Drug Screen. Data for the cln2 rad14 strain (AID 165);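 note: 0% = growth equal to vehicle treated cultures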; settings: S. cerevisiae cln2 rad14 strain, active compounds read high
Procedure, shortened: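 cln2 rad14 yeast strain; compound exposure; growth inhibition read vs vehicle controls.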

[11] = NCI Yeast Anticancer Drug Screen. Data for the bub3 strain (AID 167); settings: S. cerevisiae bub3 mutant strain, active compounds read high
Procedure, shortened: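 In this screen, a yeast mutant lacking normal mitotic checkpoint function is challenged with compound. Relative growth versus vehicle gives the inhibition value.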

[12] = NCI Yeast Anticancer Drug Screen. Data for the wt2 strain (AID 169);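 note: 0% = growth of vehicle-treated yeast cultures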; settings: S. cerevisiae wt2 strain growth inhibition, active compounds read high
Procedure, shortened: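 Read-out: growth inhibition versus vehicle-treated control cultures after compound exposure of the yeast strain.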

[13] = NCI Yeast Anticancer Drug Screen. Data for the mlh1 strain (AID 171);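 note: 0% = growth of vehicle-treated control cultures of the same strain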; settings: S. cerevisiae mlh1 strain growth inhibition, active compounds read high
Procedure, shortened: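 Read-out: growth inhibition versus vehicle controls. Strain: engineered yeast with a defined DNA repair or cell cycle defect, compound-treated.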

[14] = NCI Yeast Anticancer Drug Screen. Data for the sgs1 strain (AID 173);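 note: 0% = growth of vehicle-only control cultures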; settings: S. cerevisiae sgs1 mutant, active compounds read high
Procedure, shortened: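 Read-out: yeast growth inhibition relative to vehicle controls, following compound exposure of a strain with a defined DNA repair/cell cycle alteration.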

[15] = NCI Yeast Anticancer Drug Screen. Data for the mlh1 rad18 strain (AID 175); settings: S. cerevisiae mlh1 rad18 strain growth inhibition, active compounds read high
Procedure, shortened: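 Yeast w/ defined DNA-repair lesions; compound exposure; growth vs vehicle controls → % inhibition.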

[16] = NCI Yeast Anticancer Drug Screen. Data for the rad18 strain (AID 177); settings: S. cerevisiae rad18 mutant growth inhibition, active compounds read high
Procedure, shortened: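 Readout: growth inhibition vs vehicle controls. Cells: genetically altered yeast strain, DNA repair defect.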

[17] = at 5.0 µM (retest, dose inferred, filed as 0.5)
[18] = at 50.0 µM (retest, dose inferred, filed as 5.0)

Measured: growth inhibition

Cc1cc2c(cc1C(=O)CCC(=O)O)CC1(C2)Cc2cc(C)c(C(=O)CCC(=O)O)cc2C1
active: [15]; [18] 70%
inactive: [1]; at 1.2 µM 3% | [1]; at 3.7 µM 6% | [1]; at 11.0 µM 11% | [1]; at 33.0 µM 25% | [1]; at 100.0 µM 47% | [2]; at 1.2 µM 3% | [2]; at 3.7 µM 4% | [2]; at 11.0 µM 12% | [2]; at 33.0 µM 21% | [2]; at 100.0 µM 35% | [3]; at 1.2 µM 1% | [3]; at 3.7 µM 0% | [3]; at 11.0 µM 8% | [3]; at 33.0 µM 15% | [3]; at 100.0 µM 30% | [4]; at 1.2 µM 2% | [4]; at 3.7 µM 6% | [4]; at 11.0 µM 12% | [4]; at 33.0 µM 36% | [4]; at 100.0 µM 42% | [5]; at 1.2 µM 3% | [5]; at 3.7 µM 2% | [5]; [17] 13% | [5]; at 11.0 µM 9% | [5]; at 33.0 µM 21% | [5]; [18] 36% | [5]; at 50.0 µM 56.5% | [5]; at 100.0 µM 42% | [6]; at 1.2 µM -2% | [6]; at 3.7 µM 1% | [6]; [17] -4% | [6]; at 11.0 µM 12% | [6]; at 33.0 µM 26% | [6]; [18] 14% | [6]; at 50.0 µM 31.5% | [6]; at 100.0 µM 56% | [7]; at 1.2 µM -1% | [7]; at 3.7 µM 2% | [7]; at 11.0 µM 8% | [7]; at 33.0 µM 22% | [7]; at 100.0 µM 44% | [8]; [17] -4% | [8]; [18] 29% | [8]; at 50.0 µM 49.9% | [9]; at 1.2 µM -5% | [9]; at 3.7 µM 2% | [9]; at 11.0 µM 14% | [9]; at 33.0 µM 27% | [9]; at 100.0 µM 41% | [10]; [17] 16% | [10]; [18] 47% | [10]; at 50.0 µM 38.4% | [11]; at 1.2 µM -4% | [11]; at 3.7 µM 0% | [11]; [17] 13% | [11]; at 11.0 µM 9% | [11]; at 33.0 µM 17% | [11]; [18] 62% | [11]; at 50.0 µM 54.8% | [11]; at 100.0 µM 54% | [12]; at 1.2 µM 0% | [12]; at 3.7 µM 2% | [12]; at 11.0 µM 10% | [12]; at 33.0 µM 26% | [12]; at 100.0 µM 46% | [13]; at 1.2 µM 5% | [13]; at 3.7 µM 5% | [13]; at 11.0 µM 14% | [13]; at 33.0 µM 27% | [13]; at 100.0 µM 50% | [14]; at 1.2 µM 2% | [14]; at 3.7 µM 7% | [14]; at 11.0 µM 14% | [14]; at 33.0 µM 33% | [14]; at 100.0 µM 69% | [15]; [17] -1% | [15]; at 50.0 µM 67.8% | [16]; at 1.2 µM 1% | [16]; at 3.7 µM 1% | [16]; at 11.0 µM -3% | [16]; at 33.0 µM 22% | [16]; at 100.0 µM 63%

C(=C\c1ccccc1)/COc1ccccc1C(N1CCOCC1)n1nc2ccccc2n1 (stereo unspecified)
active: [1]; at 33.0 µM 85% | [1]; at 100.0 µM 97% | [2]; at 33.0 µM 88% | [2]; at 100.0 µM 98% | [3]; at 100.0 µM 95% | [4]; at 33.0 µM 91% | [4]; at 100.0 µM 98% | [5]; at 33.0 µM 96% | [5]; [18] 98% | [5]; at 50.0 µM 98.1% | [5]; at 100.0 µM 97% | [6]; at 33.0 µM 86% | [6]; [18] 95% | [6]; at 50.0 µM 98.8% | [6]; at 100.0 µM 98% | [7]; at 33.0 µM 97% | [7]; at 100.0 µM 98% | [8]; [18] 97% | [8]; at 50.0 µM 97.9% | [9]; at 100.0 µM 93% | [10]; [18] 81% | [10]; at 50.0 µM 91.2% | [11]; at 33.0 µM 86% | [11]; [18] 98% | [11]; at 50.0 µM 98.3% | [11]; at 100.0 µM 97% | [12]; at 33.0 µM 95% | [12]; at 100.0 µM 99% | [13]; at 33.0 µM 93% | [13]; at 100.0 µM 97% | [14]; at 33.0 µM 96% | [14]; at 100.0 µM 99% | [15]; [18] 99% | [15]; at 50.0 µM 99% | [16]; at 33.0 µM 86% | [16]; at 100.0 µM 98%
inactive: [1]; at 1.2 µM 3% | [1]; at 3.7 µM 3% | [1]; at 11.0 µM 13% | [2]; at 1.2 µM 32% | [2]; at 3.7 µM 36% | [2]; at 11.0 µM 33% | [3]; at 1.2 µM -5% | [3]; at 3.7 µM 1% | [3]; at 11.0 µM 25% | [3]; at 33.0 µM 64% | [4]; at 1.2 µM 8% | [4]; at 3.7 µM 9% | [4]; at 11.0 µM 20% | [5]; at 1.2 µM -6% | [5]; at 3.7 µM -21% | [5]; [17] -9% | [5]; at 11.0 µM 8% | [6]; at 1.2 µM -19% | [6]; at 3.7 µM -13% | [6]; [17] 3% | [6]; at 11.0 µM -1% | [7]; at 1.2 µM -4% | [7]; at 3.7 µM 0% | [7]; at 11.0 µM 35% | [8]; [17] -1% | [9]; at 1.2 µM 0% | [9]; at 3.7 µM -9% | [9]; at 11.0 µM -10% | [9]; at 33.0 µM 11% | [10]; [17] 11% | [11]; at 1.2 µM 1% | [11]; at 3.7 µM -14% | [11]; [17] 3% | [11]; at 11.0 µM -4% | [12]; at 1.2 µM -4% | [12]; at 3.7 µM 1% | [12]; at 11.0 µM 25% | [13]; at 1.2 µM -2% | [13]; at 3.7 µM -2% | [13]; at 11.0 µM 37% | [14]; at 1.2 µM 23% | [14]; at 3.7 µM 22% | [14]; at 11.0 µM 54% | [15]; [17] 16% | [16]; at 1.2 µM -2% | [16]; at 3.7 µM -7% | [16]; at 11.0 µM 6%
